In the library only some 11% were active in any assay of this set; here they are far more common.
HP1b chromo inh: HTS for Inhibitors of HP1-beta Chromodomain Interactions with Methylated Histone Tails; AlphaScreen HP1-beta / biotin-H3K9me3 peptide binding; Potency, µM (highest dose often 114 µM), usual class: inhibitors; actives 0.56% (n = 390,000); further: nearly all actives have a fitted effect of over 70% in size
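HP1-beta protein (50 nM final) preincubated 30 min at room temperature with biotinylated H3(1-18)K9me3 peptide (50 nM) in PBS pH 7.4, 0.01% Tween-20, then compound added for 30 min. AlphaScreen streptavidin donor/nickel chelate acceptor beads (10 ug/mL final), 30 min dark, luminescence read.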
G9a block: qHTS Assay for Inhibitors of Histone Lysine Methyltransferase G9a; AID 504332, 2011; G9a H3K9 monomethylation, AlphaScreen, 2 h; actives 8.8% (n = 350,000); Histone-lysine N-methyltransferase EHMT2 (Homo sapiens), Q96KQ7; Potency, µM (doses to about 102 µM), most hits filed as inhibitors; further: nearly all actives have a fitted effect of over 75% in size
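Quantitative HTS format: methyltransferase activity on a biotin-tagged H3K9 peptide is measured by AlphaScreen, using a rabbit anti-monomethyl-H3K9 antibody with streptavidin donor and anti-IgG acceptor beads. Final levels are 20 nM enzyme, 500 nM peptide, 20 uM SAM; 2 h RT.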
BAZ2B block: qHTS Assay for Inhibitors of BAZ2B; Bromodomain adjacent to zinc finger domain protein 2B (Homo sapiens), Q9UIF8; AlphaScreen BAZ2B-H3K14Ac peptide displacement; Potency, µM (series often up to 114 µM), most hits filed as inhibitors; actives 4.4% (n = 360,000); AID 504333, 2011; further: nearly all actives have a fitted effect of over 60% in size
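BAZ2B 50 nM plus b-H3(5-23)K14Ac 50 nM, PBS pH 7.4/0.01% Tween-20, 30 min RT; compound added (max 110 uM), 30 min RT; streptavidin donor/Ni-chelate acceptor beads 10 ug/mL final, 20 min dark; AlphaScreen read.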
L3MBTL1 block: qHTS Assay for the Inhibitors of L3MBTL1 | AlphaScreen L3MBTL1–H3K9me1 peptide binding | AID 485360, 2010 | Potency, µM (titrated, usually from 57.1 µM), actives largely listed as inhibitors | Lethal(3)malignant brain tumor-like protein 1 (Homo sapiens), Q9Y468 | actives 0.66% (n = 230,000); further: nearly all actives have a fitted effect of over 60% in size
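First, the protein-peptide complex forms for 30 min at room temperature (L3MBTL1 50 nM, biotinylated H3K9me1 peptide 75 nM). Next, compounds are pin-transferred and incubated 30 min. Finally, AlphaScreen beads are added and read after 30 min.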
JMJD2A Tudor: qHTS Assay for Inhibitors of JMJD2A-Tudor Domain | Lysine-specific demethylase 4A (Homo sapiens), O75164 | AlphaScreen JMJD2A-Tudor / H3K4me3 peptide binding | Potency, µM (highest dose often 114 µM), actives largely listed as inhibitors | actives 4.4% (n = 390,000); further: nearly all actives have a fitted effect of over 50% in size
Numbers stand for hits; 0 = inactive; ? = inconclusive; - = no result given; [ ] = another dose, or the depositor's remark. The call rests on the fitted dose curve; in most records, active means well fitted inhibition curve with a large enough effect; inconclusive means small, poorly fitted or top-dose-only effect; inactive means no such curve, though single readings can be large or run the other way.

SMILES	HP1b chromo inh	G9a block	BAZ2B block	L3MBTL1 block	JMJD2A Tudor
COc1cc(C(=S)N2CCOCC2)ccc1OC(=O)c1ccccc1C	0	-	?	0	0
Cc1ccc(OCCCC(=O)NC2CCCCC2)cc1	0	0	0	0	0
CCCOc1ccc(N2C(=O)CC(NCC#N)C2=O)cc1 (centres undefined)	0	0	0	0	0
CCOc1ccccc1NC(=O)NCCn1c(=O)oc2ccc(C)cc21	0	0	0	-	0
Cc1ccc(S(=O)(=O)N/N=c2\sc3ccccc3n2C)cc1	0	0.79µM	0	0	0
COc1ccc2cc(C(c3nnnn3C(C)(C)C)N3CCc4ccccc4C3)c(=O)[nH]c2c1 (centres undefined)	-	?	0	0	-
Cc1ccc(C(=O)COC(=O)CCN2C(=O)C3C4CCC(C4)C3C2=O)cc1[N+](=O)[O-] (centres undefined)	0	0	0	-	0
O=[N+]([O-])c1ccc(NN=Cc2ccc(O)cc2O)nc1	0	-	-	-	0
COc1ccc(S(=O)(=O)N2CCOCC2)cc1OC	0	0	0	0	0
c1ccc(Cc2nn3c(C4COc5ccccc5O4)nnc3s2)cc1 (centres undefined)	0	5µM	0	0	0
Cc1ccc(C)c(NC(=O)c2cnn(-c3cccc(F)c3)c2C2CCN(C(=O)OC(C)(C)C)CC2)c1	0	0	0	-	0
CCOCCn1c(N2CCN(c3ccccc3)CC2)nc2c1c(=O)n(C)c(=O)n2C	0	0[12.7 µM]	0	0[11.4 µM]	0
O=C(O)c1ccc(S(=O)(=O)c2ccc([N+](=O)[O-])cc2[N+](=O)[O-])cc1	0	25µM	0	-	0
COc1ccc(Nc2ccncc2[N+](=O)[O-])cc1	0	0	?	-	0
C=CCN1CCN(Cc2cnc(Cl)s2)CC1	0	0[12.7 µM]	0	0	0
Oc1ccc2ccccc2c1/C=N/c1nc2c(s1)CCCC2	?	1.41µM	0	-	50.1µM
O=C(C[n+]1ccccc1)N/N=C/c1ccc(Cl)c(Cl)c1	0	0	50.1µM	-	22.4µM
COc1ccc(N=Nc2ccc(CO)cc2)cc1	0	-	-	-	?
CCOc1cc([N+](=O)[O-])cc(/C=N/NC(=O)c2c(-c3ccccc3)noc2C)c1O	0	?	22µM	-	79µM
COC(=O)CSc1cc([N+](=O)[O-])ccc1NC(=O)OC	0	35µM	0	-	0
CCOC(=O)C1=C(O)/C(=C/c2ccc(CNC(=O)C(=O)Nc3ccc(C)cc3)o2)N=C1C	0	32µM	50µM	-	0
CN(C)C(=O)c1ccc(NC(=O)c2cc(-c3ccco3)nc3ccccc23)cc1	?	0	0	-	40µM
O=[N+]([O-])c1ccc2nonc2c1Nc1cccc(F)c1	0	0	?	-	?
CCC(C)(C)NC(=O)c1cccc(NC(=O)C(C)C)c1	0	-	0	0	40µM
CCN(CC)S(=O)(=O)c1cccc(-c2nnc(SCC(=O)NCCC3=CCCCC3)n2N)c1	0	0	0	0	0
SMILES	HP1b chromo inh	G9a block	BAZ2B block	L3MBTL1 block	JMJD2A Tudor
C=CC[C@H]1Cc2c(cccc2[N+](=O)[O-])[C@H](CC=C)N1	0	0	40µM	-	0
COc1ccc(OCCOCCN2CCc3ccccc3C2)cc1	?	10µM	50µM	-	2.5µM
COc1ccc(CCNC2CC(=O)N(CCc3ccc(OC)c(OC)c3)C2=O)cc1OC (centres undefined)	0	0[12.7 µM]	?	-	0
Cc1cc(C)c2nc(SCC(=O)N3CC(=O)Nc4ccccc43)c(C#N)cc2c1	0	10µM	0	0	0
CCN(CC)S(=O)(=O)c1ccc(N2CCCC2)c(NC(=O)C2=COCCO2)c1	0	50.1µM	0	0	0
Cc1ccc(-c2nnc(OCc3nc4ccccc4n3C)c3ccccc23)cc1	0	-	-	-	0
COc1ccc2c(c1)CCc1sc(NC(=O)c3cccc(Br)c3)nc1-2	0	10µM	0	-	?
O=C(NCC(c1cccnc1)N1CCN(Cc2ccccc2)CC1)C(=O)Nc1ccc(Cl)cc1 (centres undefined)	0	0	0	-	0
COc1ccc(C2=CSC(/N=C/c3ccc(F)cc3)=NN2)cc1	?	25.1µM	0	0	?

Screening results (PubChem BioAssay)
